We go through 32 sequences from article PMC12820563, “FoxP3 forms a head-to-head dimer in vivo and stabilizes its multimerization on adjacent microsatellites”.

The full ranking holds about 16,000 sequences; the median of “rpm ratio (pull-down/input)” is about 0.5, and the highest 2% start at about 5.5. For the sample, the highest values were picked, then their nearest neighbours and some sequences at random.

This assay has as its target T1, MBP-FoxP3dN (Mus musculus, UniProt Q99JB6 188-423).
T1 sequence: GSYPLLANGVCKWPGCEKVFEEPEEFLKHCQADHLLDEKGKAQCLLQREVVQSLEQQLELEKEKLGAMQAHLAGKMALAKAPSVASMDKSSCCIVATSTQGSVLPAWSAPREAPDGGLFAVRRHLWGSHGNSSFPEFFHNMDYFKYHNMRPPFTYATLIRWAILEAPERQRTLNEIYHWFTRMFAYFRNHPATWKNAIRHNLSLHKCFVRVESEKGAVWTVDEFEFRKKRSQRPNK
Nature of the assay: PD-seq (MBP pull-down with sequencing); 20 mM Tris-HCl pH 7.5, 100 mM NaCl, 1.5 mM MgCl2, 0.4 uM protein, 0.1 uM dsDNA library, 30 min, room temperature, amylose pull-down; high values mean tight binding. Conditions: protein: recombinant; tags: His6-MBP; chain copies: 2; dsDNA, one strand shown. The essentials:
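Binding is reads-per-million enrichment of pull-down over input, with replicates pooled. It comes from 30 min room-temperature incubation in Tris pH 7.5 buffer with NaCl and MgCl2 of 0.4 µM His6-MBP-tagged, N-terminally truncated mouse FoxP3 or FoxP1 fragment from E. coli with 0.1 µM Klenow-filled degenerate double-stranded DNA library, followed by amylose resin capture, three washes and Illumina sequencing of the released DNA.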
In the case of “GATGATTGTTCTCCCAGCTGATGAATTGCTTTACTCGAGTAAACAAATTTTCCTAATCTTTCTGTTCAAGCGCCATCTAC”, the binding signal was 1.22 RPM ratio (pull-down/input).

Turning to “GATGATTGTTCTCCCAGCTGATGAATTGTCTCATTCGAGTAAACAAATTTTCCTAATCTTTCTGTTCAAGCGCCATCTAC”, the binding signal is 0.539 RPM ratio (pull-down/input).

Turning to “GATGATTGTTCTCCCAGCTGATGAATTCCCTCATTCGAGTAAACAAATTTTCCTAATCTTTCTGTTCAAGCGCCATCTAC”, the binding signal was 0.325 RPM ratio (pull-down/input).

For “GATGATTGTTCTCCCAGCTGATGAATTAACGGATTCGAGTAAACAAATTTTCCTAATCTTTCTGTTCAAGCGCCATCTAC”, the binding signal was 0.29 RPM ratio (pull-down/input).

Take “GATGATTGTTCTCCCAGCTGATGAATTTTATTTTTCGAGTAAACAAATTTTCCTAATCTTTCTGTTCAAGCGCCATCTAC”: the binding signal is 4.17 RPM ratio (pull-down/input).

For the sequence “GATGATTGTTCTCCCAGCTGATGAATTGTTGACATCGAGTAAACAAATTTTCCTAATCTTTCTGTTCAAGCGCCATCTAC”, the binding signal was 5.72 RPM ratio (pull-down/input).

With “GATGATTGTTCTCCCAGCTGATGAATTGTGTATCTCGAGTAAACAAATTTTCCTAATCTTTCTGTTCAAGCGCCATCTAC”, the binding signal was 6.36 RPM ratio (pull-down/input).

Regarding “GATGATTGTTCTCCCAGCTGATGAATTTGCCGATTCGAGTAAACAAATTTTCCTAATCTTTCTGTTCAAGCGCCATCTAC”, the binding signal was 0.474 RPM ratio (pull-down/input).

As to “GATGATTGTTCTCCCAGCTGATGAATTTTGTGTTTCGAGTAAACAAATTTTCCTAATCTTTCTGTTCAAGCGCCATCTAC”, the binding signal was 5.3 RPM ratio (pull-down/input).

Turning to “GATGATTGTTCTCCCAGCTGATGAATTTGAGTAGTCGAGTAAACAAATTTTCCTAATCTTTCTGTTCAAGCGCCATCTAC”, the binding signal was 0.778 RPM ratio (pull-down/input).

For “GATGATTGTTCTCCCAGCTGATGAATTGACGTAGTCGAGTAAACAAATTTTCCTAATCTTTCTGTTCAAGCGCCATCTAC”, the binding signal was 0.381 RPM ratio (pull-down/input).

Regarding “GATGATTGTTCTCCCAGCTGATGAATTACTGGGGTCGAGTAAACAAATTTTCCTAATCTTTCTGTTCAAGCGCCATCTAC”, the binding signal was 0.231 RPM ratio (pull-down/input).

Consider “GATGATTGTTCTCCCAGCTGATGAATTAAATTTCTCGAGTAAACAAATTTTCCTAATCTTTCTGTTCAAGCGCCATCTAC”, for which the binding signal is 0.664 RPM ratio (pull-down/input).

As to “GATGATTGTTCTCCCAGCTGATGAATTCTCGGCATCGAGTAAACAAATTTTCCTAATCTTTCTGTTCAAGCGCCATCTAC”, the binding signal was 0.601 RPM ratio (pull-down/input).

Regarding “GATGATTGTTCTCCCAGCTGATGAATTATTCATTTCGAGTAAACAAATTTTCCTAATCTTTCTGTTCAAGCGCCATCTAC”, the binding signal was 0.406 RPM ratio (pull-down/input).

In the case of “GATGATTGTTCTCCCAGCTGATGAATTACGCAAATCGAGTAAACAAATTTTCCTAATCTTTCTGTTCAAGCGCCATCTAC”, the binding signal is 0.792 RPM ratio (pull-down/input).

For “GATGATTGTTCTCCCAGCTGATGAATTCCCGCATTCGAGTAAACAAATTTTCCTAATCTTTCTGTTCAAGCGCCATCTAC”, the binding signal was 5.9 RPM ratio (pull-down/input).

For “GATGATTGTTCTCCCAGCTGATGAATTGTTTGCATCGAGTAAACAAATTTTCCTAATCTTTCTGTTCAAGCGCCATCTAC”, the binding signal was 6.03 RPM ratio (pull-down/input).

For the sequence “GATGATTGTTCTCCCAGCTGATGAATTCTTGACTTCGAGTAAACAAATTTTCCTAATCTTTCTGTTCAAGCGCCATCTAC”, the binding signal is 0.38 RPM ratio (pull-down/input).

As to “GATGATTGTTCTCCCAGCTGATGAATTGACCGAATCGAGTAAACAAATTTTCCTAATCTTTCTGTTCAAGCGCCATCTAC”, the binding signal was 0.227 RPM ratio (pull-down/input).

Consider “GATGATTGTTCTCCCAGCTGATGAATTGCATCCCTCGAGTAAACAAATTTTCCTAATCTTTCTGTTCAAGCGCCATCTAC”, for which the binding signal is 4.21 RPM ratio (pull-down/input).

With “GATGATTGTTCTCCCAGCTGATGAATTTCGCAAATCGAGTAAACAAATTTTCCTAATCTTTCTGTTCAAGCGCCATCTAC”, the binding signal was 0.634 RPM ratio (pull-down/input).

For “GATGATTGTTCTCCCAGCTGATGAATTTGTTGATTCGAGTAAACAAATTTTCCTAATCTTTCTGTTCAAGCGCCATCTAC”, the binding signal is 7.3 RPM ratio (pull-down/input).

With “GATGATTGTTCTCCCAGCTGATGAATTCTGCGCCTCGAGTAAACAAATTTTCCTAATCTTTCTGTTCAAGCGCCATCTAC”, the binding signal is 2.3 RPM ratio (pull-down/input).

On to “GATGATTGTTCTCCCAGCTGATGAATTAGAGCCCTCGAGTAAACAAATTTTCCTAATCTTTCTGTTCAAGCGCCATCTAC”, for which the binding signal was 0.358 RPM ratio (pull-down/input).

In the case of “GATGATTGTTCTCCCAGCTGATGAATTAGTGAATTCGAGTAAACAAATTTTCCTAATCTTTCTGTTCAAGCGCCATCTAC”, the binding signal was 0.976 RPM ratio (pull-down/input).

As for “GATGATTGTTCTCCCAGCTGATGAATTGCGACCGTCGAGTAAACAAATTTTCCTAATCTTTCTGTTCAAGCGCCATCTAC”, the binding signal was 0.963 RPM ratio (pull-down/input).

Take “GATGATTGTTCTCCCAGCTGATGAATTGGGTGGATCGAGTAAACAAATTTTCCTAATCTTTCTGTTCAAGCGCCATCTAC”: the binding signal is 0.423 RPM ratio (pull-down/input).

As for “GATGATTGTTCTCCCAGCTGATGAATTTGTTTCTTCGAGTAAACAAATTTTCCTAATCTTTCTGTTCAAGCGCCATCTAC”, the binding signal was 6.78 RPM ratio (pull-down/input).

As for “GATGATTGTTCTCCCAGCTGATGAATTATGACACTCGAGTAAACAAATTTTCCTAATCTTTCTGTTCAAGCGCCATCTAC”, the binding signal was 2.61 RPM ratio (pull-down/input).

On to “GATGATTGTTCTCCCAGCTGATGAATTGTTCGCATCGAGTAAACAAATTTTCCTAATCTTTCTGTTCAAGCGCCATCTAC”, for which the binding signal was 1.1 RPM ratio (pull-down/input).

With “GATGATTGTTCTCCCAGCTGATGAATTATCCCACTCGAGTAAACAAATTTTCCTAATCTTTCTGTTCAAGCGCCATCTAC”, the binding signal was 0.322 RPM ratio (pull-down/input).
